Measurements published in PubChem BioAssay (NCATS).
Inconclusive results are not listed. A call without a number means that no potency is given here. The source made the active and inactive calls. Calls come from the whole dose curve; as a rule, active = well fitted activation curve with a large enough effect in the main read-out, with a control signal flat (not every such curve was filed as active); inconclusive = small, poorly fitted or top-dose-only effect, or effect the other way, or a change in a side signal; inactive = flat fitted curve, though single readings scatter. Residues, ends and D or L forms follow the SMILES beside them.

Molecular target: 3',5'-cyclic-AMP phosphodiesterase 4B (Homo sapiens) (UniProt Q07343)
Sequence (Q07343 whole entry, looked up): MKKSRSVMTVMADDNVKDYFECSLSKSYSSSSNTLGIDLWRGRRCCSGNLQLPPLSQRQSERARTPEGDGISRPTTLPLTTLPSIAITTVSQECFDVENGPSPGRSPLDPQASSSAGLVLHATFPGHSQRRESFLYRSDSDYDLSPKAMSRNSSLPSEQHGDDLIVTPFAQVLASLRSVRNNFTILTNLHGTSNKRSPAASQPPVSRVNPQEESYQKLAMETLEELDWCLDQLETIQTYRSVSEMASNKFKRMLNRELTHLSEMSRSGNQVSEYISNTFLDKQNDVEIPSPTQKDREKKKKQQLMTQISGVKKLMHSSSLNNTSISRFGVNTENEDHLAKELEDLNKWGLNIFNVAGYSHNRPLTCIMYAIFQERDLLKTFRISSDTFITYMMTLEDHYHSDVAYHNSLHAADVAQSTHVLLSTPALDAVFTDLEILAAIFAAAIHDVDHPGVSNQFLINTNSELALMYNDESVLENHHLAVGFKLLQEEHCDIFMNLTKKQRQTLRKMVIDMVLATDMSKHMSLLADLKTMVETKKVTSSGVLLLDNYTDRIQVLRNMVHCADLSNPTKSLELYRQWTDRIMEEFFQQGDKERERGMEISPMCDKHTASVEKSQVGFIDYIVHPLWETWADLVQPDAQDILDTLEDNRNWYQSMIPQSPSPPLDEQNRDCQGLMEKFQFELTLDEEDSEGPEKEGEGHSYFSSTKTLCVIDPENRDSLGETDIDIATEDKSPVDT
Assay: qHTS Assay for Inhibitors of PDE-IV (AID 607)
Conditions: HEK293 ACTOne CNG channel cells, membrane potential fluorescence; series mostly up to 22.9 µM
From the text: NIH Chemical Genomics Center [NCGC]
NIH Molecular Libraries Screening Centers Network [MLSCN]
The cyclic nucleotide phosphodiesterases (PDEs) are proteins that catalyze hydrolysis of 3', 5'-cyclic nucleotides, such as cyclic adenosine monophosphate (cAMP) and cyclic guanosine monophosphate (cGMP), to their corresponding 5'-nucleotide monophosphates. These enzymes play an important role in controlling cellular concentrations of cyclic nucleotides and have a central role in a variety of intracellular signaling events. cAMP PDEs are emerging as a promising class of drug targets in asthma and cardiovascular disease therapeutic areas.
There are no commercially available cell-based screening assays for PDE inhibitors: currently biochemical assays are done using pure substrates (cAMP or cGMP) and purified recombinant PDE enzymes. As with other biochemical screens on intracellular targets, false positives and false negatives may result from issues involving cell membrane permeability, cellular metabolism, and the like.
Here we report the development of a cell-based screening assay for cAMP phosphodiesterase (PDE) inhibitors. The assay is based on the BD ACTOne# technology (BD Biosciences) which utilizes a modified cyclic nucleotide-gated channel (CNG) to monitor intracellular cAMP changes in live cells. The CNG channel is localized on the plasma membrane, and opens when the intracellular cAMP level increases, resulting in ion flux and cell membrane depolarization. The influx of cations through the CNG channel can be quantified using membrane potential (MP) dyes. We modified the BD ACTOne technology to allow the detection of PDE inhibitors, and performed an inhibitor screen for PDE-IV, which is expressed endogenously in HEK293 cells. We optimized this assay in homogeneous 1536-well plate assay format for high throughput screening.
NCGC Assay Protocol Summary:
The medium contained 10% FBS (Invitrogen), 2 mM L-glutamine, and 250 ug/ml G418 (Cellgro) and 1 ug/ml puromycin (Clontech). ACTOneTM parental cells (BD Biosciences) were maintained in the same medium without puromycin.
The activity of the CNG channel was measured by BD ACTOneTM membrane potential dye kit (BD Biosciences). Forskolin, a positive control for cAMP activation and RO 20-1724, a PDE inhibitor, were both purchased from Sigma and solublized in DMSO.
Sequence,Parameter,Value,Description
1,Reagent,3 uL,1000 cells/well 1536 TC treated Black plate
3,Compound,0.5 uL,Kalypsys dispense RO 20-1724 100 uM final [A]
4,Reagent,3 uL,BD membrane potential dye
6,Compound,23 nL,Final concentration was 0.7nM to 22.9uM
8,Detector,EX 535 / EM 590 [B],Envision
Footnotes: [A] The stock 2 mM RO 20-1724 PDE inhibitor was made in 10 % DMSO. Parental cell line received 10 uM forskolin + 100 uM RO. [B] Envsion settings: Bottom Excitation 535/20 nm top emission 590/20, gain of 150 and 5 flashes per well.
Keywords: PDE, PDE-IV, cytotoxicity, flourescence, MLSMR, MLSCN, NIH Roadmap, qHTS, NCGC

| SMILES | Potency |
| --- | --- |
| O=C(Nc1ccc(-c2cn3ccccc3n2)cc1)c1cc(Br)ccc1O | inactive |
| O=C(O)[C@@H](c1ccccc1)[C@@H](C(=O)O)c1ccccc1 | inactive |
| O=C(N/N=C\c1ccc2c(c1)CCC2)c1ccccc1O | inactive |
| O=C(NCc1cccs1)O[C@H]1C[C@H]2CC[C@@H]1C2 | inactive |
| O=P(O)(CCP(=O)(O)c1ccccc1)c1ccccc1 | inactive |
| O=C(O)[C@H]1CCCC[C@@H]1C(=O)Nc1nc2ccccc2[nH]1 | inactive |
| N[C@@H](C(=O)O)[C@@H]1C[C@H]1C(=O)O | inactive |
| O=C(O)c1ccc(CNCc2ccccc2)cc1 | inactive |
| O=C(O)CC[C@@H](C(=O)O)N1C(=O)[C@@H]2[C@@H]3CC[C@H](C3)[C@@H]2C1=O | inactive |
| CN(C)c1ccc(C(c2ccc(N(C)C)cc2)c2ccc([N+](=O)[O-])cc2)cc1 | inactive |
| CCCCN(c1ccccc1)c1ncnc2c1cnn2C | inactive |
| NCC(=O)N[C@H](CO)C(=O)O (HELM PEPTIDE1{G.[dS]}$$$$V2.0) | inactive |
| O=c1c(-c2ccccc2)nc2cnc(N3CCOCC3)nc2n1-c1ccccc1 | inactive |
| Cc1ccc(S(=O)(=O)N[C@H](CO)C(=O)O)cc1 | inactive |
| c1ccc2cc(-c3cc(-c4cc(-c5ccc6ccccc6c5)on4)no3)ccc2c1 | inactive |
| Cc1ccc(N=Nc2c(O)ccc3cc(S(=O)(=O)O)ccc23)cc1 | inactive |
| CC(=O)OC(C)(C)N=Nc1ccc(Br)cc1 | inactive |
| Nc1nc(SCc2ccccc2[N+](=O)[O-])c2[nH]cnc2n1 | inactive |
| Nc1nc2c(c(=O)[nH]1)N[C@H](CCNc1ccc(C(=O)O)cc1)CN2 | inactive |
| S=C(CSc1ccccc1)Nc1cccc2ccccc12 | inactive |

| SMILES | Potency |
| --- | --- |
| OCCN(CO)CO | inactive |
| CC[C@H]1C(=O)OC[C@H]1Cc1cncn1C | inactive |
| OC(Cc1cccnc1)(c1ccccc1)c1ccccc1 | inactive |
| C[C@H]1CN(CCO)CCN1c1ccccc1 | inactive |
| CC(C)NC1(C(N)=O)CCN(Cc2ccccc2)CC1 | inactive |
| N#C/C(=C(\O)C(=O)O)c1ccc(-c2cccc3ccccc23)cc1 | inactive |
| COc1ccc(C(=O)N2CCC3(CC2)CN(c2ccccc2)C3)cc1 | inactive |
| CN(Cc1cc(Br)cc(Br)c1O)Cc1c(O)ccc2ccccc12 | inactive |
| O=C(O)[C@H](Cc1ccc(O)c([N+](=O)[O-])c1)N1C(=O)c2ccccc2C1=O | inactive |
| CN1CCN(c2nc3c(c(=O)n(C)c(=O)n3C)n2C)CC1 | inactive |
| Cc1ccc(C(N)=Nc2ccccc2)cc1 | inactive |
| O=C(O)C1=C/C(=C(/c2ccccc2)c2cc(C(=O)O)c(O)c3ccccc23)c2ccccc2C1=O | inactive |
| CC(C)(C)c1c2c(c(C(C)(C)C)c3c1OCN(Cc1ccccc1)C3)OCN(Cc1ccccc1)C2 | inactive |
| OC[C@@H]1O[C@@H](n2cnc3c(NC4CCCCC4)ncnc32)[C@@H](O)[C@H]1O | inactive |
| O=C(O)c1[nH]c2c([N+](=O)[O-])cc([N+](=O)[O-])cc2c1C(=O)O | inactive |
| Oc1c(Br)cc(CN(Cc2cc(Br)c(O)c(Br)c2)C2CCCCC2)cc1Br | inactive |
| COC(=O)[C@@H]1[C@@H]2C[C@H]3c4[nH]c5ccccc5c4CCN3C[C@@H]2CC[C@@H]1OS(=O)(=O)O | inactive |
| NCCNC(=S)S | inactive |
| CC(C)C(O)(C(C)C)C(C)C | inactive |
| O=S(=O)(O)c1cc(N=Nc2cccc3ccccc23)c(O)c2ncccc12 | inactive |
